High-throughput results deposited in PubChem BioAssay by several laboratories.
This is a sample that favours compounds with a hit; in the whole collection about 5.9% have one here.
ABHD5 PLIN5 PPI: ABHD5-PLIN5 protein interaction inhibition; Q00G26+Q8WTS1; AID 602281; Split G. princeps luciferase complementation, luminescence, 4 h; inhibition, % at 4 µM; hit rate 0.78% among 360,000;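 active means inhibition above the mean inhibition across every tested compound plus 3 SD, cut at about 22% in these data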;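 further: 0% = DMSO only wells and the 100% control is not disclosed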
rCAG RNA binder: molecules binding r(CAG) RNA repeats. r(CAG) RNA repeat, TO-PRO-1 dye displacement fluorescence. inhibition, % at 3 µM. hit rate 1.3% among 370,000;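 active means inhibition above the plate cutoff, the mean of all test compounds on that plate plus 3 SD, cut at about 35% in these data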;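 further: 0% = DMSO alone and 100% = 100 µM mitoxantrone as full dye displacement; higher means more dye released from RNA so lower well fluorescence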
LANA-H2B inh: blocks KSHV LANA binding to histone H2A/H2B; Q9QR71; cell-free LANA-H2A/H2B peptide, fluorescence polarization; inhibition, % (concentration not given with the values); hit rate 0.6% among 320,000; in the data active means inhibition mostly above about 10%, no sharp cut-off; inactive means mostly below about 6.7%
ALR H2O2 inh: human ALR oxidase inhibition via reduced H2O2; hit rate 3.8% among 290,000; inhibition, % (concentration not given with the values); purified ALR, DTT oxidation, H2O2 HRP-luminol luminescence; AID 485317;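 active means mean replicate inhibition above about 79%, with every replicate also reaching it, limit read from the data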
Target sequence (P55789 whole entry, looked up): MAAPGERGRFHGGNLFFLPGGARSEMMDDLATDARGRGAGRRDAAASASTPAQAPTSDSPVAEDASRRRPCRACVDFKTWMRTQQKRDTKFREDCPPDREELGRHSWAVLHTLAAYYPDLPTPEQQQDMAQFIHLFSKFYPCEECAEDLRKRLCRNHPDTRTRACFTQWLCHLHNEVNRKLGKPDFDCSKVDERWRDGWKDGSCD
PRMT1 inh: blocks human protein arginine methyltransferase 1. recombinant PRMT1, activity-based probe fluorescence polarization. hit rate 1.3% among 370,000. inhibition, % at 2.79 µM. Q99873;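 active means inhibition above about 21% made by adding two undisclosed values, limit read from the data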
Rtt109 HAT inh: blocks Candida albicans Rtt109/Vps75 acetyltransferase activity. hit rate 0.16% among 330,000. Q5AAJ8. inhibition, % at 34.9 µM. purified Rtt109/Vps75, ThioGlo CoA-SH fluorescence, 4 h;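 active means inhibition of at least 50% in every replicate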
Target sequence (Q5AAJ8 whole entry, looked up): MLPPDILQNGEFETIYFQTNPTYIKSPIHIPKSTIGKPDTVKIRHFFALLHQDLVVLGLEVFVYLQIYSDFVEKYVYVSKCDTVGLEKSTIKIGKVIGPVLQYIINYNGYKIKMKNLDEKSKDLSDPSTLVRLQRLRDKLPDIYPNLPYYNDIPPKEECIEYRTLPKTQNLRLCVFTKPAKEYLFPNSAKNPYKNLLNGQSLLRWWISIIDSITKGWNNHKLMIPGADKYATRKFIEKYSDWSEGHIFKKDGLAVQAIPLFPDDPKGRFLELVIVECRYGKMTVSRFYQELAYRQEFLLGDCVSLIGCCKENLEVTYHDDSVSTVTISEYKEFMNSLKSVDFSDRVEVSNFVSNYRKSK
An asterisk follows results filed as active.

`O=C(c1cc(Br)cc(Br)c1)N1CCC(Oc2cccnc2)CC1` gave rCAG RNA binder 2 and PRMT1 inh 4.
`Cc1ccc(S(=O)(=O)c2c(C)nn(C(C)(C)C)c2OC(=O)c2ccc(Br)o2)cc1` gave ABHD5 PLIN5 PPI -1, rCAG RNA binder -2, LANA-H2B inh 7, PRMT1 inh -3 and Rtt109 HAT inh -2.
`CCOc1ccc(N/C(SC)=C(/C#N)C(N)=O)cc1` gave ABHD5 PLIN5 PPI -4, rCAG RNA binder -2, LANA-H2B inh 4, ALR H2O2 inh 1, PRMT1 inh -2 and Rtt109 HAT inh 2.
Screening Cc1ccc(S(=O)(=O)N2CCC(C(=O)NCc3cccs3)CC2)cc1 returned rCAG RNA binder 4 and PRMT1 inh 1.
For COc1cc(/C=N/NC(=O)c2cc(C3CC3)[nH]n2)ccc1O the results were ABHD5 PLIN5 PPI -5, rCAG RNA binder 0, LANA-H2B inh 1, ALR H2O2 inh 99*, PRMT1 inh 4 and Rtt109 HAT inh -3.
`COc1cccc(NC2=C(NCCO)C(=O)c3ccccc3C2=O)c1` gave ABHD5 PLIN5 PPI -30, rCAG RNA binder -2, LANA-H2B inh -5, ALR H2O2 inh 87*, PRMT1 inh 1 and Rtt109 HAT inh 3.
O=C(/C=C/c1ccco1)Nc1ccc(S(=O)(=O)N2CCOCC2)cc1 was read as ABHD5 PLIN5 PPI 6, rCAG RNA binder 3, LANA-H2B inh 2, ALR H2O2 inh 1, PRMT1 inh 1 and Rtt109 HAT inh -3.
For CCn1c(CNc2ccc(Cl)cc2)nnc1SCc1ccc(Cl)cc1 the results were ABHD5 PLIN5 PPI 8, rCAG RNA binder -5, LANA-H2B inh 0, ALR H2O2 inh -2, PRMT1 inh 2 and Rtt109 HAT inh 6.
For CC1(c2nnnn2Cc2ccccc2)CCC(=O)N1Cc1cccnc1 (stereo not given) the results were ABHD5 PLIN5 PPI 4, rCAG RNA binder 1 and PRMT1 inh -1.
Screening O=C(Nc1nc(=O)c2ccccc2s1)c1ccccc1 returned ABHD5 PLIN5 PPI 11, rCAG RNA binder 3, LANA-H2B inh -4, ALR H2O2 inh -1, PRMT1 inh 75* and Rtt109 HAT inh 0.
`COc1ccc(CNc2nc(NCc3ccc(OC)c(OC)c3)n(C(=O)c3cccs3)n2)cc1OC` gave ABHD5 PLIN5 PPI 23*, rCAG RNA binder 4, LANA-H2B inh 1, ALR H2O2 inh -10, PRMT1 inh 1 and Rtt109 HAT inh -25.
`COc1ccc(NC(=O)CSc2nnc3n2CCCCC3)cc1OC` gave ABHD5 PLIN5 PPI -6, rCAG RNA binder 3 and PRMT1 inh -6.
Screening Cc1ccc(CCC(=O)Nc2ccc(N(C)C)cc2)o1 returned ABHD5 PLIN5 PPI -8, rCAG RNA binder -3, LANA-H2B inh 0, ALR H2O2 inh 99*, PRMT1 inh -2 and Rtt109 HAT inh -11.
Cc1ccccc1NC(=O)CSc1[nH]c(=O)cc(C)c1C#N was read as ABHD5 PLIN5 PPI -1, rCAG RNA binder 16, LANA-H2B inh 3, ALR H2O2 inh 71, PRMT1 inh 7 and Rtt109 HAT inh 1.
O=C(NN=C1CCCC1)c1n[nH]c2c1CCC2 was read as ABHD5 PLIN5 PPI 13, rCAG RNA binder 0, LANA-H2B inh -3, ALR H2O2 inh 4, PRMT1 inh -2 and Rtt109 HAT inh 3.
`CCOC(=O)CCC(=O)c1c(C)oc2ccc(OC)cc12` gave ABHD5 PLIN5 PPI -12, rCAG RNA binder -1, LANA-H2B inh 0, ALR H2O2 inh -12, PRMT1 inh 4 and Rtt109 HAT inh 6.
For COc1ccc(-c2noc(C3CCCN(C(=O)Nc4cccc(C)c4)C3)n2)cc1 (stereo not given) the results were rCAG RNA binder 7 and PRMT1 inh 4.
Screening Cc1ccsc1-c1nc(CSCC(=O)NCc2ccc3c(c2)OCO3)c(C)o1 returned ABHD5 PLIN5 PPI -5, rCAG RNA binder 5, LANA-H2B inh 0, ALR H2O2 inh 99*, PRMT1 inh 2 and Rtt109 HAT inh 0.
Nc1ccc(OCCCc2c(N)nc(N)nc2N)cc1 was read as ABHD5 PLIN5 PPI -1, rCAG RNA binder 5, LANA-H2B inh 0, ALR H2O2 inh 99*, PRMT1 inh -2 and Rtt109 HAT inh 1.
`NS(=O)(=O)c1ccc(CCNC(=O)CN2CCN(c3ccccc3O)CC2)cc1` gave ABHD5 PLIN5 PPI 3, rCAG RNA binder 5, LANA-H2B inh 8, ALR H2O2 inh 99*, PRMT1 inh 1 and Rtt109 HAT inh 20.
For O=C(Nc1ccc(SC(F)F)cc1)C1CC(=O)N(Cc2ccccc2)C1 (stereo not given) the results were ABHD5 PLIN5 PPI 0, rCAG RNA binder -3, LANA-H2B inh -3, ALR H2O2 inh 95*, PRMT1 inh 17 and Rtt109 HAT inh 14.
COCCOC(=O)/C(=C/c1ccc(OC(=O)c2ccccc2)cc1)C(C)=O was read as ABHD5 PLIN5 PPI 7, LANA-H2B inh 2, ALR H2O2 inh 95* and Rtt109 HAT inh -9.
For O=S(=O)(c1cnc[nH]1)N1CCN(c2ccc(Cl)cc2)CC1 the results were ABHD5 PLIN5 PPI 6, rCAG RNA binder 1, LANA-H2B inh 1, PRMT1 inh -2 and Rtt109 HAT inh 0.
Cc1cccc(C)c1-n1nnnc1C1(C)CCC(=O)N1C1CC1 (stereo not given) was read as ABHD5 PLIN5 PPI 4, rCAG RNA binder 1 and PRMT1 inh -3.
For CCC1(CC)NC(=O)N(CC(=O)N2N=C(c3ccc(Cl)cc3)CC2c2ccco2)C1=O (stereo not given) the results were ABHD5 PLIN5 PPI 22*, rCAG RNA binder -4, LANA-H2B inh -1, ALR H2O2 inh 0, PRMT1 inh 0 and Rtt109 HAT inh 7.
Screening COc1ccc(C(=O)Nc2nnc(S(=O)(=O)Cc3ccccc3)s2)cc1 returned ABHD5 PLIN5 PPI -1, rCAG RNA binder 1, LANA-H2B inh 0, ALR H2O2 inh -16, PRMT1 inh 2 and Rtt109 HAT inh -4.
`COc1nccnc1NS(=O)(=O)c1ccc(NC(=S)NC(=O)c2ccc(F)cc2)cc1` gave ABHD5 PLIN5 PPI -2, rCAG RNA binder 13, LANA-H2B inh 0, ALR H2O2 inh 63, PRMT1 inh 0 and Rtt109 HAT inh -3.
CCC(/C=N/NC(=O)C(N)=O)CC was read as ABHD5 PLIN5 PPI -5, rCAG RNA binder -4, LANA-H2B inh -3, ALR H2O2 inh 98*, PRMT1 inh 0 and Rtt109 HAT inh -16.
Screening O=C(Nc1cccc(C(F)(F)F)c1)c1ccc2nc(-c3ccco3)c(-c3ccco3)nc2c1 returned ABHD5 PLIN5 PPI 38*, rCAG RNA binder 15, LANA-H2B inh 0, ALR H2O2 inh 1, PRMT1 inh 3 and Rtt109 HAT inh 2.
Screening Cc1ccc2nc(-c3ccc(SCC(=O)O)nc3)[nH]c2c1 returned ABHD5 PLIN5 PPI 4, rCAG RNA binder 14, LANA-H2B inh 6, ALR H2O2 inh 98*, PRMT1 inh 16 and Rtt109 HAT inh 11.
